# The list is a sample of the results.
# aSyn UTR act: Activators via SNCA 5'UTR binding, MLPCN | alpha-synuclein 5'UTR reporter, activators screen | activity score, % (tested at 7.5 µM), hits read low | 7.1% of 300,000 active | AID 1814, 2009; in the data active = activity score below about -60%
# Numbers without * were called inactive.
SMILES,aSyn UTR act
Cn1cccc1C(=O)C(=O)Nc1cccc(Cl)c1Cl,-148*
Cc1ccc2nc(SCC(=O)c3ccccc3)nc(=O)n2c1,-112*
Cc1ccc(NC(=O)NC2=NN(c3ccccc3)C(=O)/C2=C2/CCCN2C)cc1,-63*
COc1cc(/C=C/c2nnc3c4ccccc4ncn23)cc(OC)c1OC,-80*
Fc1cccc(Nc2cc(-n3cccn3)ncn2)c1,-147*
C=C(C)CNC(=O)CCc1nnc(C2(c3ccc(Cl)cc3)CCC2)o1,-98*
COc1ccc(-c2nn(-c3ccccc3)cc2/C=N/NC(=O)c2cccc(S(=O)(=O)Nc3ccccc3Cl)c2)cc1,-77*
O=S(=O)(c1ccc(-c2nnc(SCc3nnc(-c4ccccc4)o3)o2)cc1)N1CCCC1,-117*
N/C(=N\OC(=O)c1ccccc1[N+](=O)[O-])c1cccnc1,-97*
Cc1ccc(Cl)c(NC(=O)CCl)c1Cl,-87*
COc1ccc(C(=O)N/N=C(\C)c2cccc(NC(=O)c3ccc(F)cc3)c2)c(OC)c1,-66*
COc1ccc(C(=O)Nn2cnc3ccccc3c2=O)c(OC)c1,-88*
O=C(Nc1ccc(-n2ccc(C(F)(F)F)n2)cc1)Nc1cccc(Cl)c1,-81*
CCOc1ccc2nc(SCC)[nH]c2c1,-118*
C#CC[N+](C)(C)CCCCCCCCCCCC,77
Cc1ccc(N(CC(=O)NCCSc2ccccn2)S(C)(=O)=O)cc1,-98*
Cc1ccc(/C=N/n2cc(-c3ccccc3)[nH]c2=S)s1,-169*
N/C(=N\OC(=O)COc1ccc(Cl)cc1Br)c1cccnc1,-157*
O=C(NCCC1=CCCCC1)Nc1ccc2nsnc2c1,-110*
Nc1ccc(Oc2ccccc2-c2ccccc2)cc1,104
Cc1cccc(/C(N)=N/OC(=O)CCCc2ccccc2)c1,-89*
O=C(Cc1cnn(-c2ccccc2)c1)c1ccc(O)c(O)c1O,-81*
Cc1cc(C(=O)O)ccc1N/C=C1\CCCC(C)C1=O (stereo not given),-131*
CCc1ccc2c(COC(=O)c3n[nH]c4ccccc34)cc(=O)oc2c1,-175*
O=C1c2ccccc2NC(c2cccc([N+](=O)[O-])c2)N1CCc1ccccc1 (stereo not given),-136*
SMILES,aSyn UTR act
CC(C)CCN1C(=O)c2cccc3c(N)ccc(c23)C1=O,61
O=C(Nc1nccs1)c1ccc(Br)s1,-153*
COc1ccc2c(c1)Cc1sc(NC(=O)c3cccnc3)nc1-2,-63*
Cc1ccc(OCc2nc(-c3ccccn3)no2)cc1,-64*
COC(=O)c1ccc2c(c1)C(C)(C)C(/C=C/c1ccc(O)cc1)=[N+]2C,119
CSc1nsc(N/N=C/c2ccc3c(c2)OCO3)c1C#N,-231*
CC(=O)Nc1ccccc1OCC(=O)c1cc(C)n(Cc2cccs2)c1C,-150*
COC(=O)c1ccc(COc2ccc(/C=N/N3CCN(C)CC3)cc2)cc1,-127*
C=CCN(CC=C)CCOc1ccc(OC(C)C)cc1,-63*
Cc1ccc(N2CN=C(c3ccccc3)NC2=S)cc1,-113*
O=C(NCc1ccco1)c1ccc(COc2cc(Cl)ccc2Cl)cc1,-95*
O=C(O)C(C(=O)/C=C/c1ccco1)=C1SCCS1,-69*
O=C(CSc1nc2ccsc2c(=O)n1NC(=O)c1ccccc1)Nc1nccs1,-82*
COc1ccc(NC(=O)Nc2cccc(C)n2)cc1,-201*
Clc1ccc(-c2nsc(N3CCOCC3)n2)c(Cl)c1,-126*
OCC#CCSc1nnc(-c2ccc(Br)cc2)o1,-87*
COc1ccccc1C(=O)NNC(=S)NC(=O)c1cccs1,73
CCOC(=O)c1cnc2cc(-c3ccc(C(C)(C)C)cc3)nn2c1N,-232*
CC1=NN(C(N)=S)C(=O)C1N=Nc1ccc(F)cc1 (stereo not given),-89*
Cc1ccc2nc(C)/c(=N\O)c(C)nc2c1,-239*
CCOc1ccc(-c2ccc(SC)nn2)cc1,76
Cc1ccn2c(=O)nc(SCC(=O)c3ccccc3)nc2c1,-76*
Cc1ccc(Nc2nc(N)nc(-c3oc4ccccc4c3C)n2)cc1,91
Cc1nc2ccc(NC(=O)Cc3cccc(F)c3)cc2s1,-80*
CCc1cc2c(N=Nc3c(O)[nH]c4ccccc34)ncnc2s1,-62*
SMILES,aSyn UTR act
CC(=O)[C@]1(O)Cc2c(O)c3c(c(O)c2[C@@H](O[C@H]2C[C@H](N)[C@H](O)[C@H](C)O2)C1)C(=O)c1ccccc1C3=O,110
O=C(NNC(=O)c1cccs1)c1ccc2ccccc2c1,-71*
N#Cc1nc(-c2ccccc2Cl)oc1N1CCCCC1,-69*
Cc1csc(NC(=O)c2cc3c(s2)CCCCC3)n1,92
Cc1cc(C(=O)N/N=C/c2c[nH]c3ccccc23)cs1,-74*
COc1cccc(C(=O)Nc2ccc(F)cc2F)c1,-114*
O=C(Nc1cccc(F)c1)c1ccc2c(c1)OCO2,-149*
N#C/C(=N\Nc1ccccc1)C(=N)N1CCCCCC1,-171*
CCCc1ccc(-c2ccc(/C=C/C(=O)O)cc2)nc1,115
CCNC(=O)NC(=O)COc1ccccc1C#N,-89*

# From PubChem
